# Experimental data from PubChem BioAssay.
# Several values for one entry are separate records, joined by “and”; a condition that tells them apart may be missing. Equal entries are not always repeated. Results filed as inconclusive are left out. Activity calls are given as the source filed them.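 Rule for the calls, unless noted: active = compounds lowering colon cancer cell viability after pretreatment blocking the GSK3B kinase; inactive = the rest.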
# How the values were obtained:
# [1] = stimulators of nuclear beta-catenin in C2C12, primary screen, imaging, WNT3A-conditioned medium, mouse C2C12, NPC library (AID 1117326; in the data active = nuclear beta-catenin stimulation mostly above about 4.2%, no sharp cut-off; inactive = mostly below about 10%; note: reference of the scale not given here); conditions: stronger effect = higher value
# [2] = stimulators of insulin release from INS-1E, primary screen, cell-based, 5 mM glucose, NPC library (AID 1117329;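 active = compound raises insulin release from rat beta cells at 5 mM glucose, no numeric limit stated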; note: reference of the scale not given here); conditions: rat INS-1E insulin secretion, at 10 µM, stronger effect = higher value
# [3] = growth inhibition of GSK3B-pretreated HCT116 cells – cell-based, CellTiter-Glo, 0.2 to 20 µM (AID 1117336); conditions: HCT116 viability after GSK3B inhibitor, at 20 µM, stronger effect = higher value
# [4] = inhibition of endothelial tube formation, primary screen, imaging, VEGF stimulated, CD31 staining, tube area, NPC library (AID 1117340;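 active = compound that reduces growth-factor-driven endothelial tube area in a mixed cell culture, no cutoff stated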); conditions: VEGF-stimulated ADSC/ECFC co-culture, at 10 µM, stronger effect = higher value
# [5] = glucagon-like peptide 1 release enhancers, primary assay, NCI-H716 cell line, NPC library (AID 1117341;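 active = compound raises GLP1 secretion from the human gut endocrine cells, with no numeric limit stated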; note: reference of the scale not given here); conditions: NCI-H716 cells, at 10 µM, stronger effect = higher value
# [6] = HCT116 colon cancer cell growth inhibition, primary screen, CellTiter-Glo luminescence, NPC library (AID 1117342;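 active = compounds that lower survival of HCT116 colon cancer cells in the luminescence readout, no numeric limit stated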); conditions: at 20 µM (top of the series)
# [7] = CellTiter-Glo luminescent readout of SW480 viability loss, NPC library primary (AID 1117343;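 active = compounds that lower viability of the colon cancer cells in the luminescence readout, with no numeric limit stated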); conditions: CellTiter-Glo luminescence; at 20 µM (top of the series) unless noted
# [8] = decreased DLD-1 cellular survival, CellTiter-Glo luminescent readout, NPC compound collection, primary HTS (AID 1117346;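 active = compounds that lower survival of DLD-1 colon cancer cells in the luminescence readout, no cutoff given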); conditions: DLD-1 viability, CellTiter-Glo luminescence; at 20 µM (top of the series)
# [9] = growth inhibition of DIPG glioma cells, dose response, cell-based, SU-DIPG-XVII, MIPE5.0, CellTiter-Glo, qHTS (AID 1347060; cut-off not given, nearly all actives have AC50 up to about 26 µM); conditions: SU-DIPG-XVII viability, CellTiter-Glo ATP luminescence
# [10] = growth inhibition of DIPG glioma cells, dose response, cell-based, SU-DIPG-XIII, MIPE4.0, CellTiter-Glo, qHTS (AID 1347061; cut-off not given, nearly all actives have AC50 up to about 37 µM;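 note: cells exposed to compound for 48 hours before readout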); conditions: SU-DIPG-XIII viability, CellTiter-Glo ATP luminescence
# [11] = SU-DIPG-VI glioma cell viability, MIPE4.0 library, CellTiter-Glo luminescence, qHTS (AID 1347066; cut-off not given, nearly all actives have AC50 up to about 30 µM;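 note: cells exposed to compound for 48 hours before readout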); conditions: CellTiter-Glo ATP luminescence
# [12] = liver-stage malaria parasite growth inhibition, primary screen, cell-based, HepG2, luciferase luminescence, HepG2 viability (AID 624349; in the data active = parasite load remaining mostly below about 12%, no sharp cut-off; inactive = mostly above about 10%;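 note: 100% = mean of DMSO negative control wells on the same plate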); conditions: P. berghei liver stage in HepG2, luciferase luminescence, concentration not given here; parasite load remaining: stronger effect = lower value; viability: measured here: HepG2 viability without parasites
# [13] = SU-DIPG-XXV glioma cell viability, MIPE5.0 library, qHTS (AID 1347068; cut-off not given, nearly all actives have IC50 up to about 30 µM)
# [14] = sensitizers of A549 cells to miR-34 induction, primary screen, imaging, A549 dox-inducible miR-34, nuclei and caspase counts (AID 1347080;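 active = compounds whose cell count with miR-34 switched on is under 0.7 times the count with it off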); conditions: A549 miR-34 inducible, Hoechst nuclei count, 48 h
# [15] = survival rescue of mitochondrial mutant cells in low glucose, primary screen, MELAS cybrids, Rieske KO mouse fibroblasts, CellTiter-Glo (AID 1508586;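 active = mean z-score across replicates of 1.96 or higher in either the MELAS or the Rieske mutant cell line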;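 note: z relative to plate mean and SD of compound and empty wells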)
# [16] = target: NAD(+) hydrolase SARM1 (Homo sapiens) (UniProt Q6SZW1); assay: SARM1 TIR NADase inhibitors, cell lysate, NAD-Glo luminescence (AID 1508614;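 active = compound whose remaining NAD level is above about 45 nM, limit read from the data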;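 note: higher remaining NAD means stronger inhibition of SARM1 NADase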); conditions: SAM-TIR HEK293T lysate NADase, at 1 µM, stronger effect = higher value
# [17] = viability rescue of complex I mutant cybrids, primary screen, cell-based, galactose medium, ATP luminescence (AID 1645843;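 active = z-score of at least 1.8 in each of two replicates, scored against plate mean and spread of sample wells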;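 note: positive z means more ATP and so rescue of galactose-driven cybrid death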); conditions: complex I mutant cybrid cells, 72 h, stronger effect = higher value
# [18] = tested on: Aerobactin synthetase IucA (Klebsiella pneumoniae); assay: IucA aerobactin synthetase inhibitors, biochemical, Tocris library, absorbance (AID 1345561; call rule not given here;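 note: 100% = enzyme without compound and 0% = no enzyme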); conditions: purified IucA enzyme assay, absorbance (OD) read-out; stronger effect = lower value;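 tested at 8 µM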
# [19] = stronger effect = lower value, cell number ratio, induced over uninduced
# [20] = measured here: relative caspase fold change +Dox/-Dox
# [21] = measured here: total cells with miR-34 induction, stronger effect = lower value
# [22] = measured here: total cells without miR-34 induction
# Sequence of NAD(+) hydrolase SARM1 (Homo sapiens) (Q6SZW1 whole entry, looked up): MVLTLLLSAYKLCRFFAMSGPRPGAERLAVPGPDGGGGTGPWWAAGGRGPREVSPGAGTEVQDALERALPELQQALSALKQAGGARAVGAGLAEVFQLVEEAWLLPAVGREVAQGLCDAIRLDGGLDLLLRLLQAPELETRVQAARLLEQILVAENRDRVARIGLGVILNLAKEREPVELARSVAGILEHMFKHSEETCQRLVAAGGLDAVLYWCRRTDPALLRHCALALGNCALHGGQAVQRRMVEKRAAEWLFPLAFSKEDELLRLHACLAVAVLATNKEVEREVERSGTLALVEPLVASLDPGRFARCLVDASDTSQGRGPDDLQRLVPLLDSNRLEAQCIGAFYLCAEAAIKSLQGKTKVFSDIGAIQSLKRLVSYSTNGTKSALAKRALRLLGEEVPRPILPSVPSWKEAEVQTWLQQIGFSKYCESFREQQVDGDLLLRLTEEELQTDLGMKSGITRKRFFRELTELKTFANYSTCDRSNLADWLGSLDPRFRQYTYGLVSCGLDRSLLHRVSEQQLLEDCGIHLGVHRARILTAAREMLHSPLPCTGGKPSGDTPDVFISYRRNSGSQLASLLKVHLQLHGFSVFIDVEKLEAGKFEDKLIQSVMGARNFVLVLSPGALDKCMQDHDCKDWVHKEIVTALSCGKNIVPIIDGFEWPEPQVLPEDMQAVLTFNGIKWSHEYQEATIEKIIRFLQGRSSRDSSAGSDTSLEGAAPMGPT
smiles,measurement,setting,value
CC(=O)SC[C@@H](C)C(=O)N1CCC[C@H]1C(=O)N[C@@H](Cc1ccccc1)C(=O)O,nuclear beta-catenin stimulation,[1]; at 10 µM,-0.2% (inactive)
same,nuclear beta-catenin stimulation,"[1]; stimulation, at 2 µM",-1.6%
same,insulin secretion stimulation,[2],0% (inactive)
same,viability decrease,[3],-13.4% (inactive)
same,tube area decrease,[4],7.4% (inactive)
same,GLP1 secretion stimulation,[5],0.3% (inactive)
same,inhibition of viability,[6],2.4% (inactive)
same,viability decrease (inhibition),[7],-15.3% (inactive)
same,viability decrease (inhibition),[8],-1.4% (inactive)
same,outcome,[9],inactive
same,outcome,[10],inactive
same,outcome,[11],inactive
O=c1[nH]c(=O)n([C@H]2C[C@H](O)[C@@H](CO)O2)cc1I,parasite load remaining,[12],42.1% (inactive) and 24.1% (inactive)
same,viability,[12],53.4% and 72.5%
same,nuclear beta-catenin stimulation,[1]; at 10 µM,-0.5% (inactive)
same,nuclear beta-catenin stimulation,"[1]; stimulation, at 2 µM",0.3%
same,insulin secretion stimulation,[2],0.4% (inactive)
same,viability decrease,[3],10.1% (inactive)
same,tube area decrease,[4],69.4% (active)
same,GLP1 secretion stimulation,[5],-0.6% (inactive)
same,inhibition of viability,[6],11.4% (inactive)
same,viability decrease (inhibition),[7],39.4% (inactive)
same,viability decrease (inhibition),[8],9.4% (inactive)
same,outcome,[9],inactive
same,outcome,[10],inactive
same,outcome,[11],inactive
same,outcome,[13],inactive
same,fold change,[14]; [19],0.955 (inactive) and 0.894 (inactive)
same,fold change,[14]; [20],1.48 and 1.08
same,cell count,[14]; [21],8120 and 9040
same,cell count,[14]; [22],8510 and 10100
same,z-score,"[15]; MELAS cybrid survival, CellTiter-Glo 48 h, stronger effect = higher value",1.21 (inactive) and 1.8 (inactive)
same,z-score,"[15]; Rieske KO mouse fibroblast survival, CellTiter-Glo 72 h",0.284 and 0.0835
same,remaining NAD,[16],10 nM (inactive)
same,z-score,[17],0.45 (inactive)
Nc1ccn(C2CO[C@H](CO)O2)c(=O)n1 (some centres not stated),nuclear beta-catenin stimulation,[1]; at 10 µM,1.3% (inactive)
same,nuclear beta-catenin stimulation,"[1]; stimulation, at 2 µM",0.3%
same,insulin secretion stimulation,[2],2% (inactive)
same,viability decrease,[3],-8.3% (inactive)
same,tube area decrease,[4],7.2% (inactive)
same,GLP1 secretion stimulation,[5],0.5% (inactive)
same,inhibition of viability,[6],4.2% (inactive)
same,viability decrease (inhibition),[7],-18.8% (inactive)
same,viability decrease (inhibition),[8],3.7% (inactive)
same,outcome,[9],inactive
same,outcome,[10],inactive
same,outcome,[11],inactive
same,outcome,[13],inactive
Cc1oc(=O)oc1CN1CCN(c2cc3c(cc2F)c(=O)c(C(=O)O)c2n3C(C)S2)CC1 (configuration not stated),nuclear beta-catenin stimulation,[1]; at 10 µM,0.8% (inactive)
same,nuclear beta-catenin stimulation,"[1]; stimulation, at 2 µM",1.4%
same,insulin secretion stimulation,[2],1.6% (inactive)
same,viability decrease,[3],35.8% (inactive)
same,tube area decrease,[4],4.4% (inactive)
same,GLP1 secretion stimulation,[5],2.3% (inactive)
same,inhibition of viability,[6],38.1% (inactive)
same,viability decrease (inhibition),[7],26.1% (inactive)
same,viability decrease (inhibition),[8],1.4% (inactive)
same,outcome,[9],inactive
same,outcome,[10],inactive
same,outcome,[11],inactive
same,outcome,[13],inactive
same,remaining NAD,[16],10 nM (inactive)
C[N+](C)(C)CC[N+]1(C)Cc2c(Cl)c(Cl)c(Cl)c(Cl)c2C1,nuclear beta-catenin stimulation,[1]; at 10 µM,4.4% (inactive)
same,nuclear beta-catenin stimulation,"[1]; stimulation, at 2 µM",2.6%
same,insulin secretion stimulation,[2],-0.5% (inactive)
same,viability decrease,[3],-1% (inactive)
same,tube area decrease,[4],7.3% (inactive)
same,GLP1 secretion stimulation,[5],2.6% (inactive)
same,inhibition of viability,[6],-4.53% (inactive)
same,viability decrease (inhibition),[7],2.9% (inactive)
same,viability decrease (inhibition),[8],-10.2% (inactive)
same,remaining activity,[18],115% (inactive)
same,fold change,[14]; [19],0.88 (inactive)
same,fold change,[14]; [20],1.79
same,cell count,[14]; [21],9090
same,cell count,[14]; [22],10300
same,z-score,[17],0.045 (inactive)
